IL1B secr inh: qHTS for Inhibitors of Inflammasome Signaling: IL-1-beta AlphaLISA Primary Screen; THP-1 LPS/ATP IL-1B secretion, AlphaLISA, 16 h; hits give low values; activity change, % at 57.5 µM; hit rate 4.7% among 360,000; AID 743279, 2014; in the data active = activity change below about -50%; inconclusive = mostly about -30% to -49%
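Secreted IL-1B measured by AlphaLISA bead assay after 16 h compound exposure of THP-1 cells; compounds (final up to 57.5 uM) added 1 h before LPS (250 ng/mL) and ATP (1.25 mM) stimulation; lower signal means less secretion.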
HT1080NT lethal: qHTS for induction of synthetic lethality in tumor cells producing 2HG: qHTS for the HT-1080-NT fibrosarcoma cell line | Potency, µM (doses to about 46.1 µM), without a hit: top-dose activity, negative = less viability, actives largely listed as cytotoxic | HT-1080-NT fibrosarcoma viability, CellTiter-Glo ATP luminescence, 48 h | hit rate 1.6% among 360,000;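 also: NT is the 2HG producing partner of a matched IDH1 knockdown line; potency is read from the fitted curve at half-maximal effect; 0% = DMSO-treated cells and -100% = media-only wells without cells; nearly all actives have a fitted effect of over 55% in size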
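Compounds were tested in concentration-response format on HT-1080-NT cells for 48 hours at 37 degrees C. Cell viability came from CellTiter-Glo luminescence; curves were classified by r2, response magnitude and activity.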
TDP1 cell noCPT: qHTS for Inhibitors of human tyrosyl-DNA phosphodiesterase 1 (TDP1): qHTS in cells in absence of CPT; DT40 Tdp1-/- hTDP1 cells, no CPT, ATP luminescence, 48 h; Potency, µM (titrated, usually from 46.2 µM), for inactives: at the top dose activity change, negative = growth inhibition, actives largely listed as inhibitors; hit rate 15% among 420,000; also: potency is read from the fitted curve at half-maximal effect; nearly all actives have a fitted effect of over 55% in size
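Cells were dispensed at 400 per well, compounds added by pin tool, plates incubated ≥48 hr at 37 °C, then CellTiter-Glo added for 30 min at room temperature before luminescence reading. Line: DT40 Tdp1-/- complemented with hTDP1; camptothecin omitted.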
HT1080 IDH1KD tx: qHTS for induction of synthetic lethality in tumor cells producing 2HG: qHTS for the HT-1080-IDH1KD cell line. Potency, µM (doses to about 46.1 µM), for the others: top-dose activity, negative = toxicity, hits mostly cytotoxic. hit rate 2% among 360,000. HT-1080 IDH1 knockdown viability, ATP luminescence, 48 h;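 also: potency is read from the fitted curve at half-maximal effect; 0% = DMSO wells and -100% = cell-free medium wells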
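Luminescent ATP read-out (CellTiter-Glo, 10 min at room temperature) after 48 h compound exposure at 37 °C gave viability of IDH1-knockdown HT-1080 cells. Activity was normalised to DMSO and cell-free wells, then fitted as concentration-response curves.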
ELG1 DNA repair: qHTS screen for small molecules that inhibit ELG1-dependent DNA repair in human embryonic kidney (HEK293T) cells expressing luciferase-tagged ELG1 | HEK293T ELG1-luciferase reporter, luminescence, 16 h; DNA damage induced by 5-fluorouridine | Potency, µM (doses to about 46.1 µM), for inactives: top-dose activity change, negative = inhibition, actives largely listed as inhibitors | hit rate 2.3% among 330,000; also: potency is read from the fitted curve at half-maximal effect; nearly all actives have a fitted effect of over 55% in size
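5-Fluorouridine DNA damage + compound/DMSO, 2,000 cells/well, 16 h, 37 °C/5% CO2. ONE-Glo, 30 min RT, luminescence. Readout = decrease in reporter signal.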
DT40 TDP1 CPT: qHTS for Inhibitors of human tyrosyl-DNA phosphodiesterase 1 (TDP1): qHTS in cells in presence of CPT; chicken DT40 Tdp1-/-;hTDP1 cells + 20 nM CPT, ATP luminescence, 48 h; Potency, µM (highest dose often 46.2 µM), inactives show top-dose activity change, negative = growth inhibition, hits mostly inhibitors; hit rate 12% among 420,000; also: potency is read from the fitted curve at half-maximal effect; nearly all actives have a fitted effect of over 55% in size
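Chicken DT40 Tdp1-/- cells stably complemented with human TDP1 were seeded at 400 cells/well in medium containing 20 nM camptothecin, exposed to pin-transferred compounds, and grown at 37 °C for at least 48 hr. Viability was read as ATP luminescence.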
An asterisk follows results filed as active; ? = inconclusive; . = no result given; ! = not active in a repeat; [ ] = dose if it differs, or a comment. Compounds with a hit are over-represented: about 19% of the library has one in this group of screens. Unless noted, calls follow the shape of the dose curve; as a rule, active = well fitted curve in the direction sought with a large enough effect; inconclusive = small, poorly fitted or top-dose-only effect, or another doubt; inactive = no such curve, though single readings can be large; an effect the other way counts as inactive or inconclusive. Unless noted, % is scaled to controls: 0 for no effect and ±100 for the full control effect.

SMILES	IL1B secr inh	HT1080NT lethal	TDP1 cell noCPT	HT1080 IDH1KD tx	ELG1 DNA repair	DT40 TDP1 CPT
O=C1c2ccc(Cl)cc2S(=O)(=O)c2cccc(C(=O)N3CCC(Cc4ccccc4)CC3)c21	-99.2*	?	23.1µM*	?	?	?
O=C(O)c1cccc2c1C(=O)c1ccc(N3CCN(Cc4ccc5c(c4)OCO5)CC3)cc1S2(=O)=O	10.2	-1.6%	-23.0%	-2.8%	.	0.2%
COc1ccc(C)cc1NC(=O)Cc1c(C(=O)O)c(C)cn1C	.	.	-2.1%	.	.	8.9%
Cc1cccn2c(=O)c(-c3nnn[nH]3)cnc12	.	.	-12.3%	.	.	4.9%
CC(OC(=O)/C=C/c1ccccc1)C(=O)Nc1cccc(C#N)c1 (stereo unspecified)	32.1	?	16.4µM*	-23.4%	-1.5%	16.4µM*
Cc1cc(C)c(S(=O)(=O)N2CCN(C(=O)CCn3nc(C)c(C)c3C)CC2)c(C)c1	-83.6*	-13.8%	14.6µM*	-8.7%	-21.8%	-61.8%
Oc1ccc(Cc2ccccc2)c2cccnc12	89.4	?	2.06µM*	?	.	4.61µM*
O=C(c1ccc(S(=O)(=O)N2CCCCCC2)cc1)N1CCC(CN2C(=O)c3cccc4cccc(c34)C2=O)CC1	?	-3.0%	20.6µM*	-13.5%	?	?
CCCN1C(=O)SC(CC(=O)Nc2ccccc2)C1=O (stereo unspecified)	-4.4	26.2%	?	11.1%	15.5%	23.1µM*
CCC1(c2ccccc2)NC(=O)N(CC(=O)NNC(=O)c2ccc(F)cc2)C1=O (stereo unspecified)	7.7	11.9%	-7.0%	3.5%	-1.7%	-13.2%
O=C(CSc1ncccn1)NCC1Cc2cccc(-c3ncccn3)c2O1 (stereo unspecified)	.	.	8.2%	.	.	7.0%[9.04 µM]
COC[C@H]1CCCN1c1ccc2c(c1)O[C@@H](COCc1ccccc1)CN([C@@H](C)c1ccccc1)S2(=O)=O	5.0	8.7%	7.31µM*	-2.4%	.	10.3µM*
CC[C@@H]1[C@H]2CCCC(=O)N3CC[C@@H](C[C@@H]1OC(=O)Nc1ccccc1)[C@@H]23	-11.2	10.3%	11.2µM*	1.5%	3.3%	11.2µM*
CCOc1ccc(N(C(=O)c2snc(C(N)=O)c2N)C(C(=O)NCC2CCCO2)c2ccc(C)o2)cc1 (stereo unspecified)	-27.3	6.4%	?	-13.2%	14.6%	18.4µM*
CCO[C@H]1OC(C(=O)NCc2nc3ccccc3[nH]2)=C[C@@H](c2csc3ccccc23)[C@@H]1CCCO	-13.3	?	16.4µM*	?	?	?
CCCCNC(=S)Nc1ccc(Oc2ccccc2)cc1	-14.2	-10.3%	20.6µM*	-1.9%	-0.4%	?
COc1ccccc1S(=O)(=O)N(C)C[C@H]1Oc2cc(C#CCC3CCCC3)ccc2S(=O)(=O)N([C@H](C)CO)C[C@H]1C	-9.1	-29.4%	8.2µM*	-29.5%	.	13µM*
CC(C(=O)NCCSCc1cccc(Cl)c1)N(c1ccccc1)S(C)(=O)=O (stereo unspecified)	-1.2	-14.8%	13µM*!	-0.8%	-0.9%	20.6µM*!
COc1ccc(OCC(=O)Nc2ccc(NC(=O)c3cccs3)c(OC)c2)cc1	-2.3	20.3%	-14.3%	4.8%	?	1.2%
CCN(Cc1nc2cc(Cl)ccc2c(=O)[nH]1)C(=O)CN1C(=O)NC2(CCCCC2C)C1=O (stereo unspecified)	7.2	0.1%	-13.5%	0.3%	3.6%	-12.2%
COc1cc2nc(N3CCN(C(=O)OCc4ccccc4)[C@H](C(=O)NC(C)(C)C)C3)nc(N)c2cc1OC	-18.7	18.4µM*	-84.5%	?	-29.2%	?
COC(=O)CCCCCCCCCC[N+]1(C)CCCCC1	24.4	-0.3%	-28.6%	11.4%	-8.7%	9.2%

Source: PubChem BioAssay (National Center for Advancing Translational Sciences (NCATS))
